VP16 counter = VP16 counterscreen qHTS for inhibitors of ROR gamma transcriptional activity; Drosophila S2 Gal4-VP16 UAS-luciferase, luminescence, 20 h; Potency, µM (titrated, usually from 53.6 µM), for inactives: top-dose activity, negative = inhibition, hits mostly inhibitors; hit rate 3.5% among 310,000;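 further: Gal4-VP16 expression switched on by copper sulfate through the metallothionein promoter; on the % scale 0 is the no-effect control and ±100 the full control effect; nearly all actives have a fitted effect of over 50% in size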
RORg inh = qHTS for inhibitors of ROR gamma transcriptional activity | Nuclear receptor ROR-gamma (Mus musculus), P51450 | Potency, µM (titrated, usually from 53.6 µM), for inactives: at the top dose activity change, negative = inhibition, actives largely listed as inhibitors | Drosophila S2 Gal4-RORgamma UAS-luciferase reporter, 20 h | hit rate 5.4% among 310,000 | AID 2551, 2010; further: on the % scale 0 is the no-effect control and ±100 the full control effect; nearly all actives have a fitted effect of over 60% in size
Target sequence (P51450 whole entry, looked up, the tested form may be a part): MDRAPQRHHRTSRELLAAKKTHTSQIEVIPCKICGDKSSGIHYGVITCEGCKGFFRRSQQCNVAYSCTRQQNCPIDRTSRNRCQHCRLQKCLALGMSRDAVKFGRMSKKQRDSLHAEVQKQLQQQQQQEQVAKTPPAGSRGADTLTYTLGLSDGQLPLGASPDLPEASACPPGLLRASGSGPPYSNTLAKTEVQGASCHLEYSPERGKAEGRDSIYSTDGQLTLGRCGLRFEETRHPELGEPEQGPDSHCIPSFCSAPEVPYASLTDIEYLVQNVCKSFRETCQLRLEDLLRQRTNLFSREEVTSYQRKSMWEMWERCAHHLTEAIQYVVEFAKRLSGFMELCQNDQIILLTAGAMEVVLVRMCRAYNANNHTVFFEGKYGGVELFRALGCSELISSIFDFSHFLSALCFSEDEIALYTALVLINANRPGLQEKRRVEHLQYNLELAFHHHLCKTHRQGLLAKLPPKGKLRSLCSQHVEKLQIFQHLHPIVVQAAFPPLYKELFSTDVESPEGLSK
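Drosophila Schneider cells stably carrying a metallothionein-driven Gal4 DBD–ROR gamma fusion and a UAS-Photinus luciferase reporter were exposed to compound for 1 hr, then induced with copper sulfate (700 uM final) for 20 hr at ambient temperature before luminescence reading.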
TGFb inhibitor = qHTS for Inhibitors of TGF-b; HepG2 CAGA-GFP TGF-b/SMAD3 reporter, GFP fluorescence, 18 h; TGF-beta stimulated, 500 pg/mL final; AID 588855, 2011; hit rate 1.2% among 410,000; Potency, µM (highest dose often 46.1 µM), inactives show top-dose activity, negative = inhibition, usual class: inhibitors; further: on the % scale 0 is the no-effect control and ±100 the full control effect; nearly all actives have a fitted effect of over 65% in size
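Using HEPG2 CAGA-GFP reporter cells at 1000 cells/well, we pinned test compounds, stimulated with recombinant TGF-beta (500 pg/mL final) and measured total well GFP after 18 h.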
HepG2 viability = qHTS for Inhibitors of TGF-b: Cytotox Counterscreen; HepG2 CAGA-GFP viability, ATP luminescence, 18 h; Potency, µM (top dose mostly 46.1 µM), for the others: at the highest dose activity change, negative = cytotoxicity, actives largely listed as cytotoxic; hit rate 0.76% among 410,000; AID 588856, 2011
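HepG2 CAGA-GFP cells (1000/well, DMEM with 1% FBS) received compound, then TGF-beta at 500 pg/mL final, and were incubated 18 hours at 37 degrees C. Viability was read by CellTiter-Glo luminescence. Media-only wells were set as complete cell-killing and DMSO as no toxicity.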
ATXN2 expr inh = Primary qHTS for Inhibitors of ATXN expression | hit rate 0.72% among 360,000 | HEK-293 ATXN2-luciferase reporter, luminescence, 24 h | Potency, µM (titrated, usually from 57 µM), for the others: top-dose activity change, negative = inhibition, hits mostly inhibitors; further: on the % scale 0 is the no-effect control and ±100 the full control effect; nearly all actives have a fitted effect of over 55% in size
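qHTS (up to 57 uM final) was run with 24 h compound exposure of reporter cells at 37 °C. Each well was multiplexed: SteadyGlo luminescence measured ATXN2-luciferase expression after a fluorogenic Gly-Phe-AFC viability readout (25 uM final).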
ATXN viability = Viability Counterscreen for Primary qHTS for Inhibitors of ATXN expression. S2 cells (HEK-293 line with an ATXN2-luciferase reporter) viability, CellTiter-Fluor protease fluorescence, 24 h. Potency, µM (titrated, usually from 56.7 µM), most hits filed as cytotoxic. hit rate 0.49% among 400,000. AID 651635, 2014; further: nearly all actives have a fitted effect of over 40% in size
An asterisk follows results filed as active; i = inactive; ? = inconclusive; . = not tested or not shown; ! = repeats disagree; [ ] = remark or other dose. An excerpt weighted towards active compounds, which were near 6.1% of everything screened. The call rests on the fitted dose curve; in most records, active means well fitted curve in the direction sought with a large enough effect; inconclusive means small, poorly fitted or top-dose-only effect, or another doubt; inactive means no such curve, though single readings can be large; an effect the other way counts as inactive or inconclusive. Potency means the concentration at half of the fitted maximal effect.

SMILES	VP16 counter	RORg inh	TGFb inhibitor	HepG2 viability	ATXN2 expr inh	ATXN viability
O=C(NCC1CN(c2ccc(N3CCOCC3=O)cc2)C(=O)O1)c1ccc(Cl)s1 (centres undefined)	.	.	.	.	-19.9%	i
CC(C)Cn1c(=S)[nH]c2ccccc2c1=O	4.47µM*	1.12µM*	-22.3%	-1.9%	-6.9%	i
CC(Oc1ccc(Cl)cc1Cl)C(=O)Nc1ccncc1 (centres undefined)	20µM*	-28.6%	-9.0%	-37.8%	-17.3%	i
Cc1nc2ccccc2c(=O)n1/N=C/c1ccc(O)cc1O	-3.4%	-30.2%	3.6%	-21.7%	-29.8%	i
Cc1ccccc1OCC(=O)Nc1ccc(C(=O)OCc2cc(=O)n3c(C)csc3n2)cc1	.	.	1.3%	-6.8%	.	.
CCOC(=O)C(c1ccccc1)C(Nc1ccc(F)cc1)c1ccccn1 (centres undefined)	11.4%	17.4%	-22.2%	0.6%	.	i
O=C(c1ccccc1)N(Cc1nc2ccccc2c(=O)[nH]1)C1CCCCC1	5.1%	?	-13.9%	-16.0%	0.4%	i
CCCCCCN1Cc2ccccc2C1	7.0%	-8.9%	-21.1%	2.2%	-5.9%	i
CC(C)(C)OC(=O)CNC(=O)c1nc[nH]c1C(=O)NCC(=O)OC(C)(C)C	-9.9%	-24.2%	26.4%	-0.9%	1.1%	i
CCCn1c(CN2CCN(C)CC2)nc2ccccc21	4.8%	1.5%	2.7%	4.6%	7.9%	i
Cc1nc2c(=O)n(C)c(=O)n(C)c2nc1Cl	7.08µM*	?	7.08µM*	11.2µM*	?	29.9µM*
O=C(Nc1nccs1)c1ccc(COc2ccc(Cl)cc2)o1	-28.8%	12.6µM*	-12.7%	-19.4%	28.8%	i
O=[N+]([O-])c1ccc(COc2ccc(-c3[nH]ncc3-c3ccccc3)c(O)c2)cc1	5.62µM*	7.08µM*	?	-65.4%	-38.5%	?
CCOc1ccc(/C(CCC(=O)O)=N/NC(=S)NC(C)C)cc1	?	11.2µM*	-3.1%	-22.3%	-11.1%	i
O=[N+]([O-])c1ccc2c(c1)C=CC2	.	.	-2.8%	9.0%	.	.
CCOC(=O)[C@@H]1[C@H]2COc3cc(OC)ccc3[C@@H]2N2C(=O)N(c3ccc(Cl)cc3)C(=O)[C@@]12C	?	8.91µM*	-7.4%	-4.1%	5.7%	i
Fc1ccc(CNC(=S)NCc2ccc(F)cc2)cc1	?	11.2µM*	18.0%	26.3%	-17.2%	i
Cc1ccccc1Nc1nc(Nc2ccccc2C)nc(SC2=NCCS2)n1	7.08µM*	6.31µM*	?	-22.0%	?	?
Cc1cnc(-n2ncc(C(=O)NCCc3cccnc3)c2C)nc1-c1ccc(F)cc1	.	.	.	.	.	i
CS(=O)(=O)c1ncc(Cl)c(C(=O)Nc2ccc(OC(F)F)cc2)n1	1.26µM*	3.55µM*	?	-96.0%	?	?
CCc1ccc(NC(=O)c2cc3c(COC(C)=O)cnc(C)c3oc2=O)cc1	.	.	-14.9%	9.5%	.	.
COc1cccc(O)c1CN1CCCC(C(=O)c2cccc(C(F)(F)F)c2)C1 (centres undefined)	-14.0%	0.9%	15.8µM*	-51.7%	-37.0%	i
COc1ccc2c(c1)CCc1cnc(-n3ncc(C(=O)N(C)CC4CCCN(C)C4)c3C)nc1-2 (centres undefined)	.	.	.	.	.	i
COc1ccc(/C=N/NC(=O)CCC(=O)Nc2ccc(F)cc2)c(OC)c1	1.9%	20.4%[1.91 µM]	-11.6%	-6.5%	-16.4%	i
Cc1cc(C)c(-n2c(SCc3nc4ccccc4s3)n[nH]c2=O)c(C)c1	3.16µM*	?	?	-20.0%	-27.4%	i
SMILES	VP16 counter	RORg inh	TGFb inhibitor	HepG2 viability	ATXN2 expr inh	ATXN viability
COc1cc(SC)ccc1C(=O)Nc1cccc(C)n1	-0.3%	-36.3%	-13.6%	-7.4%	9.4%	i
COc1ccc(CCNC(=O)CSc2cccc3cccnc23)cc1OC	-0.2%	1µM*	-15.5%	-10.0%	6.0%	i
CCn1c(SCc2nc3scc(-c4ccccc4)c3c(=O)[nH]2)nnc1-c1cccs1	-19.9%	?	?	-1.5%	-32.6%	i
CC(C)(C)OC(=O)NCCCCCNC(=O)c1[nH]cnc1C(=O)N[C@@H](Cc1ccccc1)C(=O)OC(C)(C)C	.	.	?	-50.9%	?	?
COc1ccc(OC)c2sc(N(Cc3cccnc3)C(C)=O)nc12	.	.	-1.2%	0.6%	.	.
CCN1CCN(c2nc(-c3ccccn3)nc3ccccc23)CC1	-7.4%	2.0%	-15.8%	2.7%	?	i
CCc1ccc(OC)c(S(=O)(=O)Nc2ccc(Cc3ccncc3)cc2)c1	2.24µM*	?	?	-18.7%	-31.7%	i
COc1ccccc1N(CC(O)COc1c(C)cc(C)cc1C)S(=O)(=O)c1ccccc1 (centres undefined)	-7.5%	41.3%	12.6µM*	10.8%	-17.2%	?
Oc1ccccc1-c1cc(-c2ccccc2Cl)[nH]n1	?	4.47µM*	?	-19.4%	143.5%	i
O=C(c1cc(-c2ccc(F)cc2)on1)N1CCCC1	-59.6%	14.1µM*	1.1%	-17.0%	-17.7%	i
Cc1ccccc1C(C(=O)NC1CCCC1)N(C(=O)Cn1cnc2ccccc21)c1cccc(F)c1 (centres undefined)	.	.	.	.	-6.3%	.
Cc1ccc(C)c(S(=O)(=O)N2CCN(Cc3ccc(O)c4ncccc34)CC2)c1	3.16µM*	2µM*	?	4.8%	8.91µM*	i
Cc1ccc(N=Cc2cc(Br)cc(Cl)c2O)cc1	-0.4%	11.2µM*	-13.8%	-16.4%	-15.5%	i
Cc1[nH]c(=O)c(C#N)c(C)c1CCC(=O)NCc1ccc(Cl)cc1	3.2%	8.6%	-5.4%	-0.8%	-16.2%	i
Cc1nc2cc(NC(=O)c3ccco3)ccc2n1C	?	15.8µM*	2.9%	4.9%	-33.8%	i
CCc1ccc(NS(=O)(=O)c2ccc(OC)c3ncccc23)cc1	-12.3%	15.3%	6.3%	-1.2%	-6.4%	i
Cc1ccc(S(=O)(=O)N2CC3(O)CN(C(=O)OC(C)C)N(C(=O)OC(C)C)CC3(OC(=O)Nc3cccs3)C2)cc1 (centres undefined)	.	.	12.6µM*	-38.3%	-6.2%	?
COc1ccc(NC(=O)CCCn2c(=O)c3cccn3c3ccccc32)c(OC)c1	.	.	-22.7%	-18.2%	.	.
COc1ccc(C2CC(C(F)(F)F)n3nc(C(=O)NCc4c(C)nn(C)c4C)c(Cl)c3N2)cc1 (centres undefined)	22.4µM*	-3.0%	?	-30.4%	?	i
Cc1ccc(NC(=O)CCC(=O)N/N=C/c2ccccc2O)cc1	11.2µM*	3.98µM*	-29.7%	-22.2%	.	?

From PubChem BioAssay
